Test results reported in PubChem BioAssay AID504832 (National Center for Advancing Translational Sciences (NCATS), 2011).
Screen size: about 310,000 compounds; about 18,000 (5.8%) were called active. A call without a number means that no potency is given here. Inconclusive results (about 22%) are left out. Calls follow the shape of the dose curve; as a rule, active = well fitted inhibition curve with a large enough effect; inconclusive = small, poorly fitted or top-dose-only effect, or another doubt; inactive = no such curve, though single readings can be large or run the other way. This excerpt belongs to a sample that is enriched for actives.

experiment: Primary qHTS for delayed death inhibitors of the malarial parasite plastid, 48 hour incubation; settings: P. falciparum luciferase growth in erythrocytes; series mostly up to 28.7 µM
Excerpt: The goal of this screen is to discover new antimalarial compounds that act by inhibiting the development of the apicoplast in the malarial parasite Plasmodium falciparum. The biochemical processes that make this organelle essential for erythrocytic stage parasites are not well understood. However, antibiotics such as azithromycin and tetracycline, which target the apicoplast translational machinery, have a potent antimalarial effect.
We have developed a cell-based assay that measures parasite growth based on the expression of an integrated copy of a firefly luciferase reporter. To detect small molecules that cause this "delayed death" phenotype, erythrocytes infected with the luciferase-expressing parasites were incubated with compounds for either one or two generations, corresponding to 48 and 96 hours, respectively. Compounds that inhibit parasite growth in the second generation, but not the first, should be enriched in antimalarials that target the apicoplast. Growth inhibition is detected by a decrease in luciferase activity.
Assay Provider: David Fidock and Eric Ekland, Columbia University
Keywords: NIH Roadmap, MLPCN, MLI, MLSMR, qHTS, NCGC, qHTS, malaria, luciferase, viability
Four microliters of culture medium (RPMI 1640 with 0.5% w/v Albumax (GIBCO), 24 mM sodium bicarbonate and 10 ug/mL gentamycin) were dispensed by a Multi-drop Combi into white solid 1536-well plates (Grenier) and 23 nL compound was added by a pin tool. Four microliters of infected erythrocytes (2% hematocrit, 0.1% parasitemia final concentration) in culture medium were dispensed and the plates incubated for 48 hours at 37 C in 5% CO2. Two microliters of luciferase detection reagent was added and luminescence was detected by a ViewLux (PerkinElmer) reader.
Potency is read from the fitted curve at half-maximal effect.

Row | Structure (SMILES) | Potency
1 | COc1ccccc1C(C)NC(=O)Cc1ccsc1 (stereo unspecified) | inactive
2 | Cc1cc(=O)cc(C)n1-c1ccc(Cl)c(Cl)c1 | inactive
3 | CN(C)CCCNc1c2c(c(C#N)c3nc4ccccc4n13)CCC2 | inactive
4 | Oc1c(Cl)cc(Cl)c(Cl)c1Cc1c(O)c(Cl)cc(Cl)c1Cl | 11.7 µM (active)
5 | COc1ccc(C2=NS(=O)(=O)N(C)C(C(=O)NC(C)c3ccccc3)=C2)cc1 (stereo unspecified) | inactive
6 | COc1ccc(CN2CCN(C(=O)CCC(=O)Nc3nnc(C(C)C)s3)CC2)cc1F | inactive
7 | COC(=O)[C@]1(C)CCC[C@@]2(C)C3CC[C@]4(OC(C)=O)C[C@@]3(CCC21)CC4=NO (stereo partly specified) | inactive
8 | COc1cccc(-c2noc(C3CCCN(C(=O)c4ccc(F)cc4)C3)n2)c1 (stereo unspecified) | inactive
9 | O=C(NCCCN1CCCCC1)C1CC(=O)N(CCc2ccccc2)C1 (stereo unspecified) | inactive
10 | COC(=O)C1=C(c2ccc3ccccc3c2)C[C@@H]2CC[C@H]1N2C(=O)NCCO | inactive
11 | CCOC(=O)N1CCC(NC(=O)CCc2ccccc2)CC1 | inactive
12 | COc1ccc(NC(=O)CSc2nc(SC)ns2)c(OC)c1 | inactive
13 | C#CCOCCOCCOCCNc1nc(N2CCN(C(=O)[C@H](C(C)C)n3cc(CCO)nn3)CC2)nc(N2CCN(C(=O)[C@H](C(C)C)n3cc(CCO)nn3)CC2)n1 | inactive
14 | COC(=O)C1=C(c2ccc(F)cc2OCc2ccccc2)C[C@@H]2CC[C@H]1N2C(=O)NCc1ccc(Cl)cc1 | 11.7 µM (active)
15 | COc1ccc(C(=O)NCc2nnc(SCC(=O)NC3=NCCS3)n2C)cc1 | inactive
16 | O=C(NC1C2CC3CC(C2)CC1C3)c1ccc(N2CCNCC2)c([N+](=O)[O-])c1 (stereo unspecified) | inactive
17 | Cc1nnc(SCC(=O)Nc2cccc(N)c2)n1-c1ccccc1 | inactive
18 | Cc1nc(/N=C(\N)NC(=O)NC2CCCCC2)nc2ccccc12 | 2.94 µM (active)
19 | O=C(NCCSCc1ccccc1)c1ccc(Cl)c(S(=O)(=O)N2CCOCC2)c1 | 10.4 µM (active)
20 | Cc1cc(C)n(-c2cc(Oc3ccccc3)ncn2)n1 | inactive
21 | C[C@H](NC(=O)c1ccccc1Cl)C(=O)OCC(=O)N1CCN(c2ccccc2)CC1 | inactive
22 | Cc1cc(Oc2ccc(Cl)cc2)nc(SCC(=O)c2ccccc2)n1 | inactive
23 | CN(C)P(=S)(Nc1ccccc1)C(Cl)(Cl)Cl (stereo unspecified) | 11.7 µM (active)
24 | COc1ccc(C2(C)ON(c3ccccc3C(F)(F)F)C2=O)cc1 (stereo unspecified) | 6.57 µM (active)
25 | CCOc1ccccc1NS(=O)(=O)c1cc2c3c(c1)C(C)C(=O)N3CCC2 (stereo unspecified) | inactive
26 | COc1ccc(C2=NS(=O)(=O)N(C)C(C(=O)N3CCCCC3)=C2)cc1 | inactive

Row | Structure (SMILES) | Potency
27 | Cc1ccc(C)c(N2CCN(C(=O)CCCCCn3c(=S)[nH]c4ccc(N5CCOCC5)cc4c3=O)CC2)c1 | 7.38 µM (active)
28 | CCCCn1c(N)c(N(CCOC)C(=O)c2sc3ccccc3c2Cl)c(=O)[nH]c1=O | inactive
29 | CCOC(=O)c1c(-c2ccccc2)oc2ccc(OCC(N)=O)cc12 | inactive
30 | COc1ccc(C(=O)ON=C2c3ccccc3-c3ccccc32)cc1OC | inactive
31 | CCOC(=O)C1CCN(C(=O)C2CCCN(S(=O)(=O)c3ccc(OC)c(Cl)c3)C2)CC1 (stereo unspecified) | inactive
32 | CCOc1ccc(NC(=O)CC(Cc2ccc(Cl)cc2)C(=O)O)cc1 (stereo unspecified) | inactive
33 | Cc1ccc(NC(=O)NNC(=O)c2sccc2-n2cccc2)cc1 | inactive
34 | NC(=O)c1cc(-c2cccnc2)nc2ccc(Br)cc12 | inactive
35 | CCN1CCN(c2ccc([N+](=O)[O-])cc2C#N)CC1 | 4.15 µM (active)
36 | Cc1cc(C)cc(NC(=O)CN2C(=O)c3ccccc3C2=O)c1 | inactive
37 | Cc1cc(C)c(C2C3=C(Nc4c2c(C)nn4-c2ccccn2)c2ccccc2C3=O)c(C)c1 (stereo unspecified) | 9.28 µM (active)
38 | COc1cccc(C(=O)Nc2nnc(S(=O)(=O)N3CCCCC3)s2)c1 | inactive
39 | CCOc1ncccc1C(=O)OCC(=O)c1c[nH]c2ccccc12 | 13.1 µM (active)
40 | C#CCOCCOCCOCCNc1nc(N2CCN(C(=O)[C@H](CCC(=O)O)n3cc(C(N)CO)nn3)CC2)nc(N2CCN(C(=O)[C@H](CCCCN)n3cc(C(N)CC(C)C)nn3)CC2)n1 (stereo partly specified) | inactive
41 | COc1cc(OC)c(C(=S)N2CCCC2)cc1OC | inactive
42 | CCN1C(=NCCc2cccnc2)N[C@@H](c2ccccc2)C(C(=O)OC)=C1C | inactive
43 | CCC(c1nnc(SCC(=O)NNC(=O)c2ccccc2)n1Cc1ccccc1)N(C)C (stereo unspecified) | inactive
44 | COC(=O)[C@@H](Cc1ccccc1)NC(=O)NCCc1ccccc1 | inactive
45 | O=C(OCC(=O)N(CCc1ccccc1)Cc1ccccc1)c1ccccc1[N+](=O)[O-] | inactive
46 | CCC1Oc2ccccc2N(CC(=O)NCCCN2CCN(CC)CC2)C1=O (stereo unspecified) | inactive
47 | Cc1ccc(NC(=O)Nc2ccccc2)c(Br)c1 | inactive
48 | Cc1ccc(CN2C(=O)CCC2C(=O)NCCCN2CCCCC2C)cc1 (stereo unspecified) | inactive
49 | COCc1c(C(=O)N/N=C(\C)c2ccncc2)nnn1-c1nonc1N | inactive
50 | CCOC(=O)N1CCN(C(=O)CSc2nc(=O)n3cccc(C)c3n2)CC1 | inactive
51 | CCCn1c(N)c(C(=O)CSc2nnc3n2CCCCC3)c(=O)[nH]c1=O | inactive
52 | Cc1cc(C)c(S(=O)(=O)Nc2c(C)n(C)n(-c3ccccc3)c2=O)cc1[N+](=O)[O-] | inactive

Row | Structure (SMILES) | Potency
53 | COC(=O)c1c(C)[nH]c(C(=O)NCCc2ccc(S(N)(=O)=O)cc2)c1C | inactive
54 | COc1ccc(C2(C)NC(=O)N(CC(=O)c3ccc4c(c3)OCO4)C2=O)cc1 (stereo unspecified) | inactive
55 | COc1cccc2sc(N(CCCN(C)C)C(=O)CCS(=O)(=O)c3ccccc3)nc12 | inactive
56 | Cc1cccc(C(=O)Nc2nnc(S(=O)(=O)N3CCCCCC3)s2)c1 | inactive
57 | O=C(Nc1ncccc1O)c1ccc(S(=O)(=O)N2CCCCCC2)cc1 | 4.15 µM (active)
58 | O=C(Nc1ncccc1O)c1ccc(S(=O)(=O)N2CCCC2)cc1 | 3.29 µM (active)
59 | COc1ccc(CCN2C(=O)c3[nH]nc(-c4ccccc4O)c3C2c2ccc(C)cc2)cc1OC (stereo unspecified) | 9.28 µM (active)
60 | COC(=O)c1ccc(OC(=O)c2cnccn2)cc1 | inactive
61 | O=C(NCc1ccccc1Cl)C(=O)NCC1CCCN1S(=O)(=O)c1cccs1 (stereo unspecified) | 14.7 µM (active)
62 | Cc1ccnc(N2C(=O)c3ccc([N+](=O)[O-])cc3C2=O)c1 | inactive
63 | CCN(C(=O)COC(=O)CCOc1cccc(C)c1)c1c(N)n(Cc2ccccc2)c(=O)[nH]c1=O | inactive
64 | O=C(COC(=O)C1CCN(S(=O)(=O)c2ccc3c(c2)OCCO3)CC1)Nc1ccccc1OC(F)F | inactive
65 | NS(=O)(=O)c1ccc(NC(=S)N2CCCC2)cc1 | inactive
66 | COC(=O)C1=C(c2ccc(F)cc2F)C[C@@H]2CC[C@H]1N2C(=O)NC1CC1 | inactive
67 | C#CCOCCOCCOCCNc1nc(N2CCN(C(=O)[C@H](CCC(=O)O)n3cc(C(N)CO)nn3)CC2)nc(N2CCN(C(=O)[C@H](CCCCN)n3cc(C(N)[C@H](C)CC)nn3)CC2)n1 (stereo partly specified) | inactive
68 | CCN1CCN(c2ccc(NC(=O)c3cnccn3)cc2)CC1 | inactive
69 | Cc1ccc(CSc2nsc(C)c2C#N)cc1 | inactive
70 | Cc1cccc(C(=O)OC(C)CN2CCCC2)c1 (stereo unspecified) | inactive
71 | COc1ccc(S(=O)(=O)N2CCCCCC2)cc1C(=O)N(C)Cc1cccc(OC)c1OC | 13.1 µM (active)
72 | O=C(Nc1cccc(C(F)(F)F)c1)c1ccc(N2CCNCC2)c([N+](=O)[O-])c1 | 2.62 µM (active)
73 | CS(=O)(=O)N1CCN(C(=O)CSc2ccccc2)CC1 | inactive
74 | Cc1cc(C)cc(N(CC(=O)NC2CCCC2)C(=O)CCC(=O)Nc2cc(C)on2)c1 | inactive
75 | CN(C)c1nc(Nc2ccc(Cl)c(Cl)c2)nc(N(C)C)n1 | inactive
76 | Cn1nc(C(C)(C)C)c([N+](=O)[O-])c1C(N)=O | inactive
77 | Cc1ccc(C)c(N2CCN(C(=O)CCc3nc4ccccc4[nH]3)CC2)c1 | inactive
78 | FC(F)(F)Oc1ccc(NC(=S)NCc2ccccc2)cc1 | inactive

Row | Structure (SMILES) | Potency
79 | COc1cccc(N(CC(=O)NC2CCCC2)C(=O)CCCC(=O)Nc2ccccn2)c1 | inactive
80 | CCCc1cc(=O)n2[nH]c(C)c(-c3ccc(Cl)cc3)c2n1 | inactive
81 | CC(C)C[C@H](NC(=O)N1CC(=O)Nc2ccccc21)C(=O)N[C@H](Cc1ccccc1)C(=O)O | inactive
82 | COc1ccc(OC)c(NC(=O)CCN2CCC(C)CC2)c1 | inactive
83 | COC(=O)C1=C(c2ccc(Cl)c(C(F)(F)F)c2)C[C@@H]2CC[C@H]1N2C(=O)NC1CC1 | 14.7 µM (active)
84 | COc1ccc(C2CC(c3ccccc3)=NN2C(=O)COC(=O)COc2ccccc2)cc1 (stereo unspecified) | inactive
85 | CCCNC(=O)c1ccc(Cl)c(Cl)c1 | inactive
86 | COC(=O)c1nc2n(n1)C(c1ccc([N+](=O)[O-])cc1)C(C(=O)Nc1ccc(Cl)cc1)=C(C)N2 (stereo unspecified) | 1.65 µM (active)
87 | Cc1cc(C)cc(OCC(=O)OCC(=O)NC2CCCC2)c1 | inactive
88 | Cc1cc(C)c(CN2CCN(C(=O)Cn3ccc(NC(=O)OCc4ccccc4)nc3=O)CC2)c(C)c1 | inactive
89 | CCC1CCCCN1CCCNC(=O)Cn1nc(-c2ccccc2)ccc1=O (stereo unspecified) | inactive
90 | CCCCOC(=O)c1[nH]c(C)c(C(=O)OC)c1C | inactive
91 | O=C(O)c1cccc2c1C(=O)N(C1CCCC1)C2 | inactive
92 | COc1cccc(NC(=O)CSc2nnc(-c3cccnc3)o2)c1 | inactive
93 | COc1ccc(-n2nc(C(=O)NCC(=O)N3CCN(c4ccccc4OC)CC3)c3ccccc3c2=O)c(OC)c1 | 1.04 µM (active)
94 | COC(=O)c1c(C)[nH]c(C(=O)/C=C/c2ccc(Cl)cc2)c1C | 4.65 µM (active)
95 | CCC(=O)Nc1cccc(NC(=O)c2cccnc2)c1 | inactive
96 | C#CCOCCOCCOCCNc1nc(N2CCN(C(=O)[C@H](CCCCN)n3cc(CCC(=O)O)nn3)CC2)nc(N2CCN(C(=O)[C@H](CCCCN)n3cc(CC(C)O)nn3)CC2)n1 (stereo partly specified) | inactive
97 | CCOC(=O)c1c(-c2ccccc2)oc2ccc(OCC(=O)NN)cc12 | inactive
98 | O=C(NCCC1=CCCCC1)c1ccc(-n2cncn2)cc1 | inactive
99 | Cc1ccccc1NC(=O)Cc1nc(COC(=O)c2cccnc2Cl)cs1 | inactive
100 | O=S(=O)(Nc1cccc(-n2cnnn2)c1)c1cnc(Cl)c(Cl)c1 | inactive
101 | C=CCN1C=C2C(=O)C(C)(OC(=O)CCc3ccccc3)C(=O)C=C2C=C1c1ccc(C#N)cc1 (stereo unspecified) | 11.7 µM (active)
